This is an account of results in a collection of fitness landscapes (doi:10.1126/science.1257360).

Sequences and labels used below:
B1: PhoQ; a variant is named by its letters at X, in order, P23837 (parent)
chain: MKKLLRLFFPLSLRVRFLLATAAVVLVLSLAYGMVALIGYSVSFDKTTFRLLRGESNLFYTLAKWENNKLHVELPENIDKQSPTMTLIYDENGQLLWAQRDVPWLMKMIQPDWLKSNGFHEIEADVNDTSLLLSGDHSIQQQLQEVREDDDDAEMTHSVAVNVYPATSRMPKLTIVVVDTIPVELKSSYMVWSWFIYVLSANLLLVIPLLWVAAWWSLRPIEALAKEVRELEEHNRELLNPATTRELTSLVRNLNRLLKSERERYDKYRTTLTDLTHSLKTPLXXLQXXLRSLRSEKMSVSDAEPVMLEQISRISQQIGYYLHRASMRGGTLLSRELHPVAPLLDNLTSALNKVYQRKGVNISLDISPEISFVGEQNDFVEVMGNVLDNACKYCLEFVEISARQTDEHLYIVVEDDGPGIPLSKREVIFDRGQRVDTLRPGQGVGLAVAREITEQYEGKIVAGESMLGGARMEVIFGRQHSAPKDE

In all, about 140,000 sequences were measured (“enrichment ratio after two sorts for PhoP signalling”: median about 0, highest 2% from about 11 on). Only a selection was taken, and the highest values are over-represented in it overall. Bounds are passed on as bounds.

The variants in the test derive from B1. As to the kind of experiment: enrichment ratio after two sorts for PhoP signalling (ratio (wild type AVST 3.29)); higher = more functional. Particulars: with PhoP (E. coli).
With EHMI, the enrichment ratio was not above 0.25.

Regarding WWKN, the enrichment ratio was not above 0.25.

For YRIR, the enrichment ratio is not above 0.25.

On to HENW, for which the enrichment ratio was not above 0.25.

For GDFP, the enrichment ratio is not above 0.25.

On to WFHL, for which the enrichment ratio was not above 0.25.

As for EAAQ, the enrichment ratio is not above 0.25.

Take SCIM: the enrichment ratio was 3.17.

As for AQIS, the enrichment ratio came to 13.

Take SSIS: the enrichment ratio turned out to be 11.9.

Turning to AQIV, the enrichment ratio amounted to 9.59.

Turning to NSIS, the enrichment ratio is not above 0.25.

In the case of SSMI, the enrichment ratio was determined as 19.

As for SSMR, the enrichment ratio is not above 0.25.

As for SSIM, the enrichment ratio came out at 18.4.

For SSIE, the enrichment ratio is not above 0.25.

In the case of ADIS, the enrichment ratio was not above 0.25.

For the variant SSMD, the enrichment ratio was found to be 3.52.

KSIS: the enrichment ratio is not above 0.25.

For ASCT, the enrichment ratio worked out at 11.1.

Turning to DRDN, the enrichment ratio was not above 0.25.

Regarding ADGC, the enrichment ratio was not above 0.25.

For QENS, the enrichment ratio is not above 0.25.

With MSVE, the enrichment ratio is not above 0.25.

In the case of VCLI, the enrichment ratio was found to be 5.48.

For TNQT, the enrichment ratio was 7.38.

SSMW: the enrichment ratio was not above 0.25.

Regarding DPIS, the enrichment ratio was not above 0.25.

Take SSEL: the enrichment ratio was found to be 0.485.

In the case of KSMF, the enrichment ratio was not above 0.25.

For SQIS, the enrichment ratio was found to be 13.9.

On to SSMS, for which the enrichment ratio worked out at 11.7.

Turning to SSMG, the enrichment ratio is 10.3.

SSIL: the enrichment ratio was 12.3.

Take KSIL: the enrichment ratio was not above 0.25.

Consider SSHF, for which the enrichment ratio was not above 0.25.

With SSMF, the enrichment ratio amounted to 12.7.

For the variant SQIV, the enrichment ratio turned out to be 5.01.

As for IRSG, the enrichment ratio was not above 0.25.

Take FANW: the enrichment ratio was not above 0.25.

Consider HNPM, for which the enrichment ratio was not above 0.25.

For the variant CVPS, the enrichment ratio is not above 0.25.

Take FSNW: the enrichment ratio was not above 0.25.

Consider APGD, for which the enrichment ratio is not above 0.25.

With SFDK, the enrichment ratio is not above 0.25.

For MPYC, the enrichment ratio was not above 0.25.

With EQDL, the enrichment ratio is not above 0.25.

Take KSIG: the enrichment ratio is not above 0.25.

For the variant SDII, the enrichment ratio came to 11.7.

As to SSIG, the enrichment ratio came out at 11.5.

Turning to FDIM, the enrichment ratio was not above 0.25.

Turning to STME, the enrichment ratio was 8.24.

As to SCII, the enrichment ratio was 5.01.

On to TSIG, for which the enrichment ratio is not above 0.25.

SSME: the enrichment ratio is 16.6.

Regarding FSIM, the enrichment ratio worked out at 11.9.

As for KSME, the enrichment ratio is not above 0.25.

SYII: the enrichment ratio was not above 0.25.

As for KSIM, the enrichment ratio is not above 0.25.

Turning to KAWR, the enrichment ratio is not above 0.25.

On to KQKI, for which the enrichment ratio is not above 0.25.

For the variant TDSI, the enrichment ratio was determined as 8.92.

As to PNEG, the enrichment ratio is not above 0.25.

Turning to MIVG, the enrichment ratio is not above 0.25.

NTPE: the enrichment ratio is not above 0.25.

As for KFFD, the enrichment ratio is not above 0.25.

For PYGG, the enrichment ratio was not above 0.25.

Consider PMVC, for which the enrichment ratio was not above 0.25.

MEVQ: the enrichment ratio was not above 0.25.

Regarding SCVQ, the enrichment ratio amounted to 3.12.

For ATVA, the enrichment ratio is 1.05.

KYVQ: the enrichment ratio was not above 0.25.

Turning to SLVQ, the enrichment ratio was found to be 0.637.

Consider STVQ, for which the enrichment ratio came out at 12.

As to SQVQ, the enrichment ratio amounted to 15.1.

On to SEVQ, for which the enrichment ratio amounted to 11.9.

As to ATVQ, the enrichment ratio amounted to 13.9.

ATHP: the enrichment ratio was not above 0.25.

Regarding YTVQ, the enrichment ratio was found to be 0.393.

With NEVQ, the enrichment ratio is not above 0.25.

Regarding NQCF, the enrichment ratio is not above 0.25.

As to KRSQ, the enrichment ratio was not above 0.25.

On to WTEW, for which the enrichment ratio was not above 0.25.

With QAYY, the enrichment ratio came out at 10.3.

WESK: the enrichment ratio is not above 0.25.

Regarding QQNY, the enrichment ratio was 2.46.

As to WMDF, the enrichment ratio is not above 0.25.

For the variant ACYH, the enrichment ratio is not above 0.25.

For the variant QTFW, the enrichment ratio was not above 0.25.

For the variant QCGH, the enrichment ratio was found to be 24.2.

For QCDH, the enrichment ratio came to 18.8.

For the variant GYDH, the enrichment ratio is not above 0.25.

In the case of QCCA, the enrichment ratio is not above 0.25.

In the case of QCTH, the enrichment ratio was not above 0.25.

In the case of QCNH, the enrichment ratio is not above 0.25.

Take EMTV: the enrichment ratio is not above 0.25.

For the variant PVLS, the enrichment ratio is not above 0.25.

Turning to KFLE, the enrichment ratio is not above 0.25.

As to KSER, the enrichment ratio is not above 0.25.

As to FSLC, the enrichment ratio is 12.4.

For MSTS, the enrichment ratio stood at 0.73.

Take MSLC: the enrichment ratio worked out at 11.7.

Regarding FQLC, the enrichment ratio turned out to be 2.14.

For the variant FFLC, the enrichment ratio is not above 0.25.

With QPLC, the enrichment ratio is not above 0.25.

Take QFLC: the enrichment ratio was not above 0.25.

On to SILC, for which the enrichment ratio was 8.13.

Take FPLC: the enrichment ratio is not above 0.25.

As to QGLC, the enrichment ratio is 15.9.

With SYLC, the enrichment ratio was 0.631.

Take SSLC: the enrichment ratio amounted to 15.2.

In the case of EGVI, the enrichment ratio is not above 0.25.

Consider VVAR, for which the enrichment ratio was not above 0.25.

For WYHC, the enrichment ratio is not above 0.25.

As for SWDN, the enrichment ratio is not above 0.25.

MGQS: the enrichment ratio is not above 0.25.

Consider LWFG, for which the enrichment ratio was not above 0.25.

For the variant HKKG, the enrichment ratio is not above 0.25.

As to RSIL, the enrichment ratio is not above 0.25.

Take YKDC: the enrichment ratio was not above 0.25.

As to IGWW, the enrichment ratio is not above 0.25.

Take PKQD: the enrichment ratio was not above 0.25.

Take LTKR: the enrichment ratio was not above 0.25.

With HYAP, the enrichment ratio is not above 0.25.

For the variant KSLC, the enrichment ratio was not above 0.25.

With TSLC, the enrichment ratio amounted to 18.4.

For the variant MMLC, the enrichment ratio is not above 0.25.

Take PNER: the enrichment ratio was not above 0.25.

With RFQL, the enrichment ratio was not above 0.25.

Turning to SQAF, the enrichment ratio amounted to 3.99.

With AIAF, the enrichment ratio stood at 12.4.

Consider SIAF, for which the enrichment ratio worked out at 15.1.

On to KYAF, for which the enrichment ratio was not above 0.25.

On to AKAF, for which the enrichment ratio came out at 5.84.

For the variant KKAF, the enrichment ratio was not above 0.25.

On to GPRN, for which the enrichment ratio was not above 0.25.

As to NCRE, the enrichment ratio was not above 0.25.

DCLW: the enrichment ratio was not above 0.25.

For the variant PYCA, the enrichment ratio was not above 0.25.

In the case of HYKI, the enrichment ratio was not above 0.25.

As for YMVL, the enrichment ratio was not above 0.25.

For the variant DVFV, the enrichment ratio is not above 0.25.

As for RGCS, the enrichment ratio is 0.323.

Turning to GYCS, the enrichment ratio is not above 0.25.

For the variant GGCS, the enrichment ratio worked out at 13.1.

Consider NGCS, for which the enrichment ratio is not above 0.25.

With TGCS, the enrichment ratio stood at 13.

Regarding GGCI, the enrichment ratio was 0.663.

As to PLCL, the enrichment ratio was not above 0.25.

As to TTCL, the enrichment ratio is 18.5.

Take SLCL: the enrichment ratio was 11.2.

With MTCL, the enrichment ratio came out at 12.8.

For the variant LTCL, the enrichment ratio was not above 0.25.

Turning to ITCL, the enrichment ratio was not above 0.25.

As to STCL, the enrichment ratio came out at 15.7.

As to GTCL, the enrichment ratio was 9.42.

As for YTCL, the enrichment ratio came out at 5.77.
